MmCpn inh = Inhibitors of TCP-1 ring complex (TRiC) of Methanococcus maripaludis (MmCpn): qHTS; Chaperonin Mm-Cpn (Methanococcus maripaludis); purified Mm-Cpn ATPase, ADP Transcreener TR-FRET; Potency, µM (series often up to 76.9 µM), usual class: inhibitors; hit rate 0.031% among 330,000; further: nearly all actives have a fitted effect of over 80% in size
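ATPase read-out: TR-FRET ADP immunoassay (anti-ADP Eu cryptate vs ADP-d2), ex 320 nm, em 590/665 nm; signal drops as ADP forms. Enzyme 25 nM, ATP 10 uM, 30 min at 37°C after 10 min compound preincubation.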
GLP-1R inv ag = qHTS of GLP-1 Receptor Inverse Agonists (Inhibition Mode); HEK293 GLP-1R CRE-luciferase, luminescence, 24 h; GLP-1R form is constitutively active; Potency, µM (top dose mostly 38.3 µM), usual class: inhibitors; hit rate 1.6% among 410,000; further: nearly all actives have a fitted effect of over 55% in size
Target sequence (P43220 whole entry, looked up): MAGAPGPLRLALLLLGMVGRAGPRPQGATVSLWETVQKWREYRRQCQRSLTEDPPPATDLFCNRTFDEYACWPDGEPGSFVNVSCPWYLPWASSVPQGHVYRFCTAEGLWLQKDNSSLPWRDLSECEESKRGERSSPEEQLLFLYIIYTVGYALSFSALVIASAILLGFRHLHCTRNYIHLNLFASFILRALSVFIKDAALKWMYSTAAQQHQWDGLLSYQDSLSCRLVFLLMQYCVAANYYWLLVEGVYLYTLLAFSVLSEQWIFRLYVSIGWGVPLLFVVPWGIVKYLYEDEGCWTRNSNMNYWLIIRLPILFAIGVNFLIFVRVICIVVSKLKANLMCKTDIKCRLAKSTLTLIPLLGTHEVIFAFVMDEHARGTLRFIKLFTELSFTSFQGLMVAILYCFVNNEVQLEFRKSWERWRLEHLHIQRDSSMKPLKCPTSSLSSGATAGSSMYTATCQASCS
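Seeding at 200 cells/uL, 12 h culture, 24 hr compound treatment, then luciferase reagent and a luminescence read; cells are HEK293 stably expressing a constitutively active GLP-1R plus cAMP-responsive luciferase.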
uPA generation = qHTS for Inhibitors of Cell Surface uPA Generation; cell surface uPA generation assay, qHTS; Potency, µM (doses to about 38.3 µM), usual class: inhibitors; hit rate 0.31% among 330,000; active means well fitted inhibition curve with a large enough effect; inconclusive means small, poorly fitted or top-dose-only effect; inactive means no such curve, though single readings can be large or run the other way; tested in mouse RAW 264.7 cells; further: nearly all actives have a fitted effect of over 55% in size
GLP1R ag = qHTS of GLP-1 Receptor Agonists; Glucagon-like peptide 1 receptor (Homo sapiens), P43220; HEK293 GLP-1R CRE-luciferase, luminescence, 4-6 h; cells express a hypersensitive GLP-1R form; Potency, µM (titrated, usually from 45.6 µM), hits mostly activators; hit rate 0.007% among 380,000; AID 624172, 2012
CCT chaperon mod = High-Throughput Screening for Modulators of Cytosolic Chaperonin Activity | purified chaperonin ATPase assay, HTRF ADP detection, 30 min | activity change, % (test concentration not listed), hits read low | hit rate 0.3% among 360,000 | AID 651819, 2012; in the data active means activity change below about -30%
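We incubate TRiC, 40 or 20 nM final, with library compounds at 76 uM and 10 uM ATP for 30 min at 37 °C. ADP formed is detected with Transcreener HTRF reagents after 30 min at room temperature.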
GLP1R cytotox = qHTS of GLP-1 Receptor Inverse Agonists: Cytotox Screen. Potency, µM (top dose mostly 38.3 µM), hits mostly inhibitors. AID 624418, 2012. HEK293 cAMP-luciferase reporter cells, luminescence, 24 h. hit rate 0.13% among 410,000;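 further: loss of luciferase light is scored as toxicity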
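A 23 nL compound transfer followed 12 hours of cell culture at 37 deg C; exposure then lasted 24 hr. Luciferase assay detection reagent was dispensed and plates read for luminescence after a 12 min room-temperature wait.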
Hits are given with their value; i = inactive; ? = inconclusive; nt = no result shown; [ ] = remark or other dose. Compounds with a hit are over-represented: about 2.2% of the library has one in this group of screens. Unless noted, the call rests on the fitted dose curve; in most records, active means well fitted curve in the direction sought with a large enough effect; inconclusive means small, poorly fitted or top-dose-only effect, or another doubt; inactive means no such curve, though single readings can be large; an effect the other way counts as inactive or inconclusive.

SMILES	MmCpn inh	GLP-1R inv ag	uPA generation	GLP1R ag	CCT chaperon mod	GLP1R cytotox
CCN1CCCC1CNC(=O)c1ccc(Sc2ccccc2Cl)c([N+](=O)[O-])c1 (centres undefined)	i	3.2µM	i	i	i	i
OCC(O)COc1ccc(Cl)cc1 (centres undefined)	nt	nt	nt	i	nt	nt
N#C/C(N=Nc1ccccc1O)=N\Nc1ccccc1O	i	?	?	i	i	10µM
COCCn1c(C)cc(C(=O)CSc2cc(C)c3ccccc3n2)c1C	i	13µM	i	i	i	i
CCOc1ccc(C(=O)NCCc2csc(-c3ccc(C(F)(F)F)cc3)n2)cc1OCC	nt	i	nt	nt	nt	i
CCC1Oc2ccccc2N(CC(=O)NCc2ccccc2)C1=O (centres undefined)	nt	i	nt	nt	nt	i
Cc1ccc(N(CC(=O)Nc2ccc(Br)c(C)c2)S(=O)(=O)c2cccs2)cc1	nt	i	nt	i	nt	i
COc1ccc(C(=O)NCCc2sc(-c3cccc(F)c3)nc2C)cc1	nt	?	nt	nt	nt	i
CC(C)(C)c1ccc(C(=O)Nc2nnc(SCC(=O)NCC3CCCO3)s2)cc1 (centres undefined)	i	?	0.891µM	i	i	i
Cc1ccc(Cc2nc3ccccc3nc2SCC(=O)Nc2ccc3c(c2)OCO3)cc1	nt	i	nt	i	nt	i
COc1cccc(NC(=O)CN(C)C(=O)c2cccc(S(=O)(=O)N3CC4(C)CC3CC(C)(C)C4)c2)c1 (centres undefined)	i	i	?	i	i	i
Cc1cc(OCc2cc(C(=O)N(C)Cc3ccccn3)no2)cc(C)c1Cl	i	2µM	i	i	i	i
COc1cccc(NS(=O)(=O)c2ccc3c(c2)N(C)C(=O)CC(=O)N3C)c1	nt	i	nt	nt	nt	i
O=C(NC1CCCCC1)N1CCN(c2nc(-c3ccccc3)cs2)CC1	i	i[7.66 µM]	i	i	i	i[7.66 µM]
CCOc1ccc(-c2cc(C(=O)N3CCN(c4cccc(C)c4)C(C)C3)c3ccccc3n2)cc1 (centres undefined)	nt	5.01µM	nt	nt	nt	i
COc1ccc(CNC(=O)CCCn2c(=O)c3cccn3c3ccc(F)cc32)cc1OC	nt	i	nt	nt	nt	i
OC(c1ccccc1)(c1ccccc1)C1CCN(CCCOc2ccc3c(c2)CCCC3)CC1	nt	7.9µM	nt	i	i	?
COc1cccc(CNC(=O)c2ccc3c(c2)nc2n3CCOC2)c1OC	nt	i	nt	nt	nt	i
Cc1cccc(NC2=NC(C)(C)N=C(N)N2)c1	i	?	i	i	i	i
Cc1ccc(Cn2c(C(=O)O)c(CNCc3ccc(OC(C)C)cc3)c3ccc(C)cc32)cc1	nt	13µM	nt	i	nt	?
Cc1cc(N2CCN(C)CC2)nc2ccc(NC(=S)N3CCCCC3)cc12	i	10µM	i	i	i	i
COC(=O)c1cc(NC(=O)Nc2ccccc2)ccc1Cl	i	10µM	i	i	i	i
N/C(Cc1ccccc1)=N\OC(=O)c1cccc2ccccc12	i	13µM	i	?	i	10µM
CC(C)(C)NC[C@@H](O)COc1ccccc1C1CCCC1	nt	nt	nt	i	nt	nt
CC(C)(C)NCC(=Cc1ccccc1)C(=O)c1ccccc1	nt	?	i	i	i	5µM
SMILES	MmCpn inh	GLP-1R inv ag	uPA generation	GLP1R ag	CCT chaperon mod	GLP1R cytotox
Fc1cccc(Cc2noc(CN3CCSCC3)n2)c1	i	i	i	i	i	i
O=C(c1cc2ccccc2o1)N1CCN(C/C=C/c2ccccc2)CC1	i	11µM	i	i	i	i
CCOc1cc(/C=C2\CN(CC)C/C(=C\c3ccc(O)c(OCC)c3)C2=O)ccc1O	i	10µM	i	i	i	i
C=CCOC(=O)C(C#N)c1nc2ccccc2nc1N1CCC(C(=O)OCC)CC1 (centres undefined)	i	6.3µM	i	i	i	i
CCOC(=O)c1ccc(Oc2nc(NC(C)(C)C)nc(N(C)C)n2)cc1	i	7.9µM	i	i	i	i
O=C(Oc1c(CN2CCOCC2)cc(Cl)c2cccnc12)c1ccccc1	i	?	i	i	i	i
O=C(CN1C(=O)NC2(CCOc3ccccc32)C1=O)Nc1cccc(Cl)c1 (centres undefined)	i	10µM	i	i	i	i
